In ChEMBL document CHEMBL3433997, “St. Jude Leishmania screening dataset” (2016):

molecular target: Solute carrier family 2, facilitated glucose transporter member 1 (Homo sapiens) (UniProt P11166); assay: ST_JUDE_LEISH: Cytotoxicity at 2uM final concentration against transgenic Leishmania Mexicana promastigotes LmGLUT1 that are glucose transport deficient and complemented with the human glucose transporter GLUT1. Activity is measured by DNA content using SYBR green in vitro; format: functional
Sequence (P11166 whole entry): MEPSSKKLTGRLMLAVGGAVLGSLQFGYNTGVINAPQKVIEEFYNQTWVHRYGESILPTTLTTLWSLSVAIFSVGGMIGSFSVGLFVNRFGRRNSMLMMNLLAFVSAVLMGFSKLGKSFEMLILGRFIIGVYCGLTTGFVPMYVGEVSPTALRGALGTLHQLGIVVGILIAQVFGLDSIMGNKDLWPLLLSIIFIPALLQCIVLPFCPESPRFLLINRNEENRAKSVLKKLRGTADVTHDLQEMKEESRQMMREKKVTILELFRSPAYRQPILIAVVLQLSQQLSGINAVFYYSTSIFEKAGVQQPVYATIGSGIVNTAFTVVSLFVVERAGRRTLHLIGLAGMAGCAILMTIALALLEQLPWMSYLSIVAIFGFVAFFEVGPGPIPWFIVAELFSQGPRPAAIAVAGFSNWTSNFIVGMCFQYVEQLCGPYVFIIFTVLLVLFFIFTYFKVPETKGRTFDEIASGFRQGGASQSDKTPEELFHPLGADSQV

SMILES	inhibition
COc1ccc(-n2nc(C)c3c2NC(=O)CC3c2ccccc2OCc2ccc(F)cc2)cc1 (stereo not given)	4.97%
CCCC(CNCc1cccc(OC(F)(F)C(F)F)c1)CNc1cc(=O)c2ccccc2[nH]1 (stereo not given)	-0.75%
Cc1nc(N)nc(N)c1-c1ccc(Br)c([N+](=O)[O-])c1	1.12%
O=C(/C=C/c1ccc(Cl)c(Cl)c1)NCC1CCN(Cc2ccc(O)cc2)CC1	69.6%
O=C(NC1CCN(Cc2ccc3c(c2)OCCO3)CC1)c1ccc(-c2cccc(C(F)(F)F)c2)s1	3.14%
CC(C)(C)C1CC(=O)CC2C(=O)N(c3ccc(Br)cc3)C(=O)C21 (stereo not given)	2.94%
C[C@@H](CC1CCCCC1)OC(=O)N[C@H]1CCN(C#N)C1	12.8%
Cc1nc(Nc2ccncc2)cc(-c2ccncc2)n1	0.59%
CCCc1cc(Cc2cnc(N)nc2N)cc(CC)c1OC	6.06%
CC(C)C[C@H](NC(=O)[C@H](Cc1ccccc1)NC(=O)CCN1C(=O)COc2ccc(C(=O)O)cc21)C(=O)NC(CC1CCCCC1)C(O)CC(=O)NCCCn1ccnc1 (stereo not given in full)	9.79%
OCCn1c(CNCCCNc2nc3ccccc3[nH]2)cc2c(Cl)cc(Cl)cc21	82%
CCCc1cc(=O)[nH]c(-n2nc(C)cc2NC(=O)c2cc3ccccc3o2)n1	12.6%
CCCN(CCC)C(=O)c1cc(C(=O)N[C@@H](Cc2ccccc2)[C@H](O)CNC2CC2)cc(N2CCCCS2(=O)=O)c1	2.88%
O=C1Nc2ccc3ncccc3c2/C1=C/Nc1ccc(N2CCN(CCO)CC2)cc1	2.74%
O=C1C(=Cc2cc(Cc3ccccc3)ccc2O)SC(=S)N1Cc1ccccc1	8.42%
CC(=O)Nc1ccc(CNC2Cc3ccc(-c4ccc(Cl)c(Cl)c4)cc3C2)cc1 (stereo not given)	-0.97%
CN1CCc2cc(NS(=O)(=O)c3ccc(-c4ccc(Cl)s4)cc3)c(N3CCCCC3)cc2CC1	-0.61%
Cc1ccc(NC(=O)c2cc(Br)cc(N3CCCN(C)CC3)c2)cc1F	-0.54%
CC(CCc1ccccc1)NCC(O)c1ccc2c(c1)S(=O)(=O)c1ccccc1N2 (stereo not given)	1.67%
O=C(Nc1ccc(-c2cccc(-c3nc4ccccc4[nH]3)c2)cc1)c1cnn2cccnc12	7.76%

SMILES	inhibition
COc1ccc(-c2ccc(NC(=O)c3ccc(Cl)cc3)cc2)cc1CN(C)CCO	4.1%
CCCC1(NC[C@@H](O)[C@H](Cc2ccccc2)NC(=O)c2cc(NCC)cc(N3CCCCS3(=O)=O)c2)CC1	1.58%
CN(c1ccccc1C(=O)Nc1ccccc1Oc1ccccc1)S(=O)(=O)c1ccccc1	0.02%
Fc1cccc(COc2ccc(Nc3ncnc4sc(C#CC5CCCCN5)cc34)cc2Cl)c1 (stereo not given)	3.03%
CN(C)CCn1c(N)c(-c2nc3ccccc3s2)c2nc(C#N)c(C#N)nc21	2.02%
Cc1ccccc1C1CCN(C2CCC(NC(=O)/C=C/c3cc(F)cc(F)c3)CC2)CC1 (stereo not given)	-1.34%
OCC1CCN(Cc2cccc(-c3ccc(-c4nc5cc(C(F)(F)F)ccc5[nH]4)s3)c2)CC1	4.2%
CNCCNCc1ccc(-c2cccc(-c3nc4cc(F)ccc4[nH]3)c2)cc1	2.53%
CCOc1ccc(OCCCON2C(=N)N=C(N)NC2(C)C)cc1	1.93%
Nc1c2c(nc3ccc(Oc4ccc(Br)cc4Br)cc13)CCCC2	81.2%
CCOc1ccc(-c2nonc2NC(=O)c2ccc(F)cc2)cc1OCC	-2.77%
O=C(C=Cc1cn(-c2ccccc2)nc1-c1cccs1)N1CCN(c2ccncc2)CC1	1.81%
CC(C)(C)c1nn(-c2ccccc2)c2[nH]c(=O)c(CNCc3ccc4c(c3)OCO4)cc12	6.79%
O=C(O)C[C@H](NC(=O)c1cc(-c2ccc3c(c2)OCO3)no1)C(=O)O.O=C(O)C[C@H](NC(=O)c1conc1-c1ccc2c(c1)OCO2)C(=O)O	-1.58%
CC(C)N1CCN(c2ccc(OCCCCN3CCN(c4cccc(Cl)c4Cl)CC3)c(C(F)(F)F)c2)CC1	-0.92%
CCOc1ccc(C(Cc2ccccc2)NC(=O)c2cccnc2)cc1OCC (stereo not given)	0.79%
CCN1CCC(NCc2ccc(-c3ccc(Cl)s3)cc2)CC1	-1.87%
CS(=O)(=O)NCCCNCc1ccc(-c2cccc(-c3nc4cc(F)ccc4[nH]3)c2)cc1	-2.11%
CCCN(CCC)C(=O)c1cc(C(=O)N[C@@H](Cc2ccccc2)[C@H](O)CNC(C)(C)c2cccc(C(F)(F)F)c2)cc(N2CCCCS2(=O)=O)c1	-1.43%
CCCCCCCc1ccc(-c2c(C)[nH]c(C)c(Cl)c2=O)cn1	0.84%

molecular target: Hexose transporter 1 (Plasmodium falciparum) (UniProt O97467); assay: ST_JUDE_LEISH: Cytotoxicity at 2uM final concentration against transgenic Leishmania Mexicana promastigotes LmPfHT that are glucose transport deficient and complemented with the Plasmodium falciparum hexose transporter. Activity is measured by DNA content using SYBR green in vitro; format: functional

SMILES	inhibition
COc1ccc(-n2nc(C)c3c2NC(=O)CC3c2ccccc2OCc2ccc(F)cc2)cc1 (stereo not given)	4.4%
CCCC(CNCc1cccc(OC(F)(F)C(F)F)c1)CNc1cc(=O)c2ccccc2[nH]1 (stereo not given)	-0.41%
Cc1nc(N)nc(N)c1-c1ccc(Br)c([N+](=O)[O-])c1	2.99%
O=C(/C=C/c1ccc(Cl)c(Cl)c1)NCC1CCN(Cc2ccc(O)cc2)CC1	57.8%
O=C(NC1CCN(Cc2ccc3c(c2)OCCO3)CC1)c1ccc(-c2cccc(C(F)(F)F)c2)s1	1.52%
CC(C)(C)C1CC(=O)CC2C(=O)N(c3ccc(Br)cc3)C(=O)C21 (stereo not given)	0.44%
C[C@@H](CC1CCCCC1)OC(=O)N[C@H]1CCN(C#N)C1	8.07%
Cc1nc(Nc2ccncc2)cc(-c2ccncc2)n1	4.18%
CCCc1cc(Cc2cnc(N)nc2N)cc(CC)c1OC	4.59%
CC(C)C[C@H](NC(=O)[C@H](Cc1ccccc1)NC(=O)CCN1C(=O)COc2ccc(C(=O)O)cc21)C(=O)NC(CC1CCCCC1)C(O)CC(=O)NCCCn1ccnc1 (stereo not given in full)	6.73%
OCCn1c(CNCCCNc2nc3ccccc3[nH]2)cc2c(Cl)cc(Cl)cc21	88.2%
CCCc1cc(=O)[nH]c(-n2nc(C)cc2NC(=O)c2cc3ccccc3o2)n1	13.1%
CCCN(CCC)C(=O)c1cc(C(=O)N[C@@H](Cc2ccccc2)[C@H](O)CNC2CC2)cc(N2CCCCS2(=O)=O)c1	2.88%
O=C1Nc2ccc3ncccc3c2/C1=C/Nc1ccc(N2CCN(CCO)CC2)cc1	2.28%
O=C1C(=Cc2cc(Cc3ccccc3)ccc2O)SC(=S)N1Cc1ccccc1	7.14%
CC(=O)Nc1ccc(CNC2Cc3ccc(-c4ccc(Cl)c(Cl)c4)cc3C2)cc1 (stereo not given)	-1.57%
CN1CCc2cc(NS(=O)(=O)c3ccc(-c4ccc(Cl)s4)cc3)c(N3CCCCC3)cc2CC1	0.7%
Cc1ccc(NC(=O)c2cc(Br)cc(N3CCCN(C)CC3)c2)cc1F	0.36%
CC(CCc1ccccc1)NCC(O)c1ccc2c(c1)S(=O)(=O)c1ccccc1N2 (stereo not given)	1.25%
O=C(Nc1ccc(-c2cccc(-c3nc4ccccc4[nH]3)c2)cc1)c1cnn2cccnc12	2.12%

SMILES	inhibition
COc1ccc(-c2ccc(NC(=O)c3ccc(Cl)cc3)cc2)cc1CN(C)CCO	3.45%
CCCC1(NC[C@@H](O)[C@H](Cc2ccccc2)NC(=O)c2cc(NCC)cc(N3CCCCS3(=O)=O)c2)CC1	1.33%
CN(c1ccccc1C(=O)Nc1ccccc1Oc1ccccc1)S(=O)(=O)c1ccccc1	0.41%
Fc1cccc(COc2ccc(Nc3ncnc4sc(C#CC5CCCCN5)cc34)cc2Cl)c1 (stereo not given)	1.13%
CN(C)CCn1c(N)c(-c2nc3ccccc3s2)c2nc(C#N)c(C#N)nc21	1.76%
Cc1ccccc1C1CCN(C2CCC(NC(=O)/C=C/c3cc(F)cc(F)c3)CC2)CC1 (stereo not given)	-0.51%
OCC1CCN(Cc2cccc(-c3ccc(-c4nc5cc(C(F)(F)F)ccc5[nH]4)s3)c2)CC1	4.88%
CNCCNCc1ccc(-c2cccc(-c3nc4cc(F)ccc4[nH]3)c2)cc1	3.78%
CCOc1ccc(OCCCON2C(=N)N=C(N)NC2(C)C)cc1	0.06%
Nc1c2c(nc3ccc(Oc4ccc(Br)cc4Br)cc13)CCCC2	84.6%
CCOc1ccc(-c2nonc2NC(=O)c2ccc(F)cc2)cc1OCC	2%
O=C(C=Cc1cn(-c2ccccc2)nc1-c1cccs1)N1CCN(c2ccncc2)CC1	0.46%
CC(C)(C)c1nn(-c2ccccc2)c2[nH]c(=O)c(CNCc3ccc4c(c3)OCO4)cc12	3.28%
O=C(O)C[C@H](NC(=O)c1cc(-c2ccc3c(c2)OCO3)no1)C(=O)O.O=C(O)C[C@H](NC(=O)c1conc1-c1ccc2c(c1)OCO2)C(=O)O	-1.07%
CC(C)N1CCN(c2ccc(OCCCCN3CCN(c4cccc(Cl)c4Cl)CC3)c(C(F)(F)F)c2)CC1	-1.01%
CCOc1ccc(C(Cc2ccccc2)NC(=O)c2cccnc2)cc1OCC (stereo not given)	-2.62%
CCN1CCC(NCc2ccc(-c3ccc(Cl)s3)cc2)CC1	-1.38%
CS(=O)(=O)NCCCNCc1ccc(-c2cccc(-c3nc4cc(F)ccc4[nH]3)c2)cc1	0.22%
CCCN(CCC)C(=O)c1cc(C(=O)N[C@@H](Cc2ccccc2)[C@H](O)CNC(C)(C)c2cccc(C(F)(F)F)c2)cc(N2CCCCS2(=O)=O)c1	4.18%
CCCCCCCc1ccc(-c2c(C)[nH]c(C)c(Cl)c2=O)cn1	1.55%
